IL-1B inflam inh: qHTS for Inhibitors of Inflammasome Signaling: IL-1-beta AlphaLISA Primary Screen; THP-1 LPS/ATP IL-1B secretion, AlphaLISA, 16 h; hits give low values; activity change, % at 57.5 µM; hit rate 4.7% among 360,000; in the data active = activity change below about -50%; inconclusive = mostly about -30% to -49%; note: % is set by controls: 0 for no effect and ±100 for the full control effect
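Secreted IL-1B measured by AlphaLISA bead assay after 16 h compound exposure of THP-1 cells; compounds (final up to 57.5 uM) added 1 h before LPS (250 ng/mL) and ATP (1.25 mM) stimulation; lower signal means less secretion.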
DT40 TDP1 no CPT: qHTS for Inhibitors of human tyrosyl-DNA phosphodiesterase 1 (TDP1): qHTS in cells in absence of CPT; DT40 Tdp1-/- hTDP1 cells, no CPT, ATP luminescence, 48 h; Potency, µM (highest dose often 46.2 µM), for the others: top-dose activity change, negative = growth inhibition, hits mostly inhibitors; hit rate 15% among 420,000; AID 686978, 2013; note: potency is the fitted concentration of half-maximal effect; % is set by controls: 0 for no effect and ±100 for the full control effect; nearly all actives have a fitted effect of over 55% in size
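Chicken DT40 Tdp1-/- cells complemented with human TDP1, screened without camptothecin (DMSO vehicle only), 400 cells/well. Compounds pin-transferred, cells incubated at 37 °C for at least 48 hr. Growth read as ATP-dependent luminescence (CellTiter-Glo, 30 min at RT).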
DRD3 antagonist: qHTS of D3 Dopamine Receptor Antagonist: qHTS; D3R cells, DiscoveRx beta-arrestin luminescence, antagonist mode; hits give low values; D(3) dopamine receptor (Homo sapiens), P35462; max response, negative = inhibition, %; AID 652054, 2013; hit rate 2.5% among 360,000; in the data active = max response below about -50%; inconclusive = no clear call, values can overlap the other calls; note: % is set by controls: 0 for no effect and ±100 for the full control effect
Target sequence (P35462 whole entry, looked up): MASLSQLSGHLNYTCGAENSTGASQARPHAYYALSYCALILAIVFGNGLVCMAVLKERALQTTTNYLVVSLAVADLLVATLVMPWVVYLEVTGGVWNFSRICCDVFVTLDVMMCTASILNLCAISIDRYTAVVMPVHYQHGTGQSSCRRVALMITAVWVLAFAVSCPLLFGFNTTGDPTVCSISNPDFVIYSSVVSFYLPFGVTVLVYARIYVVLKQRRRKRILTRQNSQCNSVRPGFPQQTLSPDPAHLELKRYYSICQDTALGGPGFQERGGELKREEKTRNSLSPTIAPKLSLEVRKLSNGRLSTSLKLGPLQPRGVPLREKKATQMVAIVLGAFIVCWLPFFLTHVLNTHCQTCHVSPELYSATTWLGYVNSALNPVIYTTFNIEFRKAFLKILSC
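Cells plated overnight at 1500 cells/well, then exposed to library compounds with dopamine controls for 90 minutes at 37 degrees C. DiscoveRx reagent added for 30–60 minutes at room temperature; luminescence read, quantitative HTS format.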
DT40 TDP1 CPT: qHTS for Inhibitors of human tyrosyl-DNA phosphodiesterase 1 (TDP1): qHTS in cells in presence of CPT; chicken DT40 Tdp1-/-;hTDP1 cells + 20 nM CPT, ATP luminescence, 48 h; hit rate 12% among 420,000; Potency, µM (titrated, usually from 46.2 µM), for the others: top-dose activity change, negative = growth inhibition, usual class: inhibitors; AID 686979, 2013; note: potency is the fitted concentration of half-maximal effect; % is set by controls: 0 for no effect and ±100 for the full control effect; nearly all actives have a fitted effect of over 55% in size
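Chicken DT40 Tdp1-/- cells stably complemented with human TDP1 were seeded at 400 cells/well in medium containing 20 nM camptothecin, exposed to pin-transferred compounds, and grown at 37 °C for at least 48 hr. Viability was read as ATP luminescence.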
D3 ag: qHTS of D3 Dopamine Receptor Agonist: qHTS; D(3) dopamine receptor (Homo sapiens), P35462; D3R DiscoveRx beta-arrestin cells, luminescence, 90 min; max activation, %; hit rate 0.58% among 410,000; AID 652048, 2013; in the data active = max activation above about 30%; note: 0% is about no effect
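Agonist-mode cell screen: cells plated at 1500/well and incubated overnight at 37 °C, then exposed to library compounds for 90 min at 37 °C. Detection reagent was added for 30–60 min at room temperature, and luminescence was read.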
ClpP mod: qHTS Assay for Activators of ClpP | ATP-dependent Clp protease proteolytic subunit (Bacillus subtilis (strain 168)), P80244 | Potency, µM (titrated, usually from 57.5 µM), without a hit: at the top dose activity change, negative = active | hit rate 1.9% among 340,000 | purified B. subtilis ClpP, FRET peptide cleavage, 20 min; active = well fitted falling curve with a large enough effect; inconclusive = small, poorly fitted or top-dose-only effect; inactive = no such curve, though single readings can be large or run the other way; note: potency is the fitted concentration of half-maximal effect; the source files actives as falling curves though it sought activators and does not explain the sign; nearly all actives have a fitted effect of over 65% in size
Target sequence (P80244 whole entry, looked up): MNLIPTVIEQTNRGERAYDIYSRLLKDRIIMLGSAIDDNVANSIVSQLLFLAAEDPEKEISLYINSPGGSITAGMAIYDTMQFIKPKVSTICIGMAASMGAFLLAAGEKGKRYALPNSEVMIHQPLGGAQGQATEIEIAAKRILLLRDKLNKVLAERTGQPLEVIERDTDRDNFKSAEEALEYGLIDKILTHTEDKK
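Purified B. subtilis ClpP, 10 microg/mL final in Tris/HCl pH8 with KCl, BSA, glycerol and Tween-20, cleaved an Abz/nitrotyrosine-quenched decapeptide. Fluorescence (ex 320, em 430) was read at 0 and 20 min at room temperature. Delta was normalized to 5.8 microM ADEP and DMSO/no-enzyme controls.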
Active calls of the source: *; ? = inconclusive; nt = not tested or not shown; [ ] = dose if it differs, or a comment. In the library only some 21% were active in any assay of this set; here they are far more common. Unless noted, calls come from the whole dose curve; as a rule, active = well fitted inhibition curve with a large enough effect; inconclusive = small, poorly fitted or top-dose-only effect; inactive = flat fitted curve, though single readings scatter.

SMILES	IL-1B inflam inh	DT40 TDP1 no CPT	DRD3 antagonist	DT40 TDP1 CPT	D3 ag	ClpP mod
COC(=O)[C@]12CCCCC=C1N(CCC1=CCCCC1)C(=O)[C@H](CC(=O)NCc1ccc(C)o1)C2	-14.1	?	-23.7	?	-6.4	1.7%
CC(=O)c1cccc(NS(=O)(=O)c2ccc(-c3cnc(C4CC4)o3)cc2)c1	-3.5	2.59µM*	15.3	4.11µM*	0.1	1.2%
CCC(=O)N1CCc2cc(CNC(=O)Nc3ccc(OC)cc3OC)ccc21	nt	-7.9%	nt	-6.8%	2.2	-5.7%
CN(C)c1ccc(C(=S)N2CCN(Cc3ccccc3)CC2)cc1	-5.1	?	-50.3*	?	-19.0	1.6%
COC(=O)C1=CN(C(C)C)C=C(C(=O)OC)C1c1cc2c(cc1Br)OCO2	-19.6	?	26.7	?	33.3*	31.6µM*
CC(=O)c1ccc(N2CCN(c3ncnc4c3c(-c3ccccc3)cn4-c3ccc(C)c(Cl)c3)CC2)cc1	nt	8.6%	nt	-1.9%	16.3	-4.2%
CCc1nnc2c(N3CCN(c4cccc(C)c4)C(C)C3)nc3ccccc3n12 (stereo not drawn)	nt	?	nt	20.6µM*	-22.6	-25.8%
COc1ccc(C(c2nnnn2CS(=O)(=O)c2ccc(C)cc2)N2CCN(c3ncccn3)CC2)cc1 (stereo not drawn)	?	?	-3.5	-25.3%	-1.9	31.6µM*
CC1=NN(c2nc(-c3ccccc3)cs2)C(=O)C1N=Nc1ccccc1 (stereo not drawn)	2.5	14.6µM*	24.1	?	13.2	nt
O=C(Nc1cc(C(F)(F)F)ccc1Cl)C1CCN(c2nnc(-n3cccc3)s2)CC1	-3.0	?	-0.7	-28.3%	-12.3	1.4%
COc1ccc(S(=O)(=O)N2CCN(Cc3ccc(Cl)cc3)CC2)cc1	-64.6*	?	-16.3	?	-17.9	-0.7%
Cc1cc(-c2cc(C(=O)Nc3ccccc3)on2)nc(NCC2CC2)n1	3.1	-4.5%	-11.3	-23.5%	-1.6	?
COc1cc(Cl)cc(CN2CCC(CCC(=O)NC3CC3)CC2)c1OC	15.3	-4.9%	-4.6	-16.7%	0.5	0.1%
COc1cccc(-c2nn(C)c3sc(C(=O)N4CCN(c5cccc(C(F)(F)F)c5)CC4)cc23)c1	nt	25.9µM*	nt	16.4µM*	26.9	-24.5%
COc1ccccc1CNC(=O)C1(C)CCN1Cc1ccc(OC(F)(F)F)cc1 (stereo not drawn)	-10.5	?	47.2	16.4µM*	10.3	1.1%
COc1cccc(CN2CCC(n3cc(C(=O)N4CCCCC4)nn3)CC2)c1OC	nt	-10.5%	nt	3.2%	nt	nt
COc1ccc(Nc2ncnc3c2c(-c2ccccc2)cn3-c2ccc(C)c(Cl)c2)cc1OC	nt	-12.0%	nt	-2.1%	4.9	?
CCSc1nc(NCCN(C)C)c2c3c(sc2n1)COC(C)(CC)C3 (stereo not drawn)	?	?	-9.4	20.6µM*	-12.9	nt
Nc1nc2ncccc2cc1C(=O)NC1CCCCC1	25.7	1.8%	-19.6	-13.6%	76.9*	4.6%
CCc1nn2c(=O)cc(CSCC(=O)Nc3ccccc3Cl)nc2s1	11.6	10.3%	15.9	14.2%	4.5	-1.4%
CCOc1ccc(NC(=O)Cn2cc(C(=O)c3ccc(CC)cc3)c(=O)c3cc(OC)c(OC)cc32)cc1	nt	?	nt	-4.0%	0.8	-5.7%
CCC(=O)NC(Cc1ccccc1)c1ccc2c(c1)OCCCO2 (stereo not drawn)	5.0	-24.5%	-10.7	-2.6%	3.6	22.4µM*
CCc1ccc(NC(=O)Cn2c(=O)n(CCC(C)C)c(=O)c3cccnc32)cc1	nt	?	nt	?	-13.8	-0.9%
O=c1cnn(Cc2ccc(F)cc2)c2ccccc12	29.7	?	8.0	?	-3.8	nt
CCN(CC)S(=O)(=O)c1ccc(-c2nnc(SCC(=O)c3ccc(OC)cc3)o2)cc1	20.3	-21.8%	-22.1	-20.0%	8.2	0.7%
SMILES	IL-1B inflam inh	DT40 TDP1 no CPT	DRD3 antagonist	DT40 TDP1 CPT	D3 ag	ClpP mod
COc1ccc(-c2cn(CCc3c[nH]c4ccccc34)nn2)cc1	-18.4	10µM*	11.8	11.2µM*	6.5	0.2%
CCOc1ccc(NC(=O)CNC(=O)c2nn(-c3ccc(OC)c(OC)c3)c(=O)c3ccccc23)cc1	-2.0	-24.6%	85.8	-23.1%	37.4*	nt
CN(C)c1ccc(CN(C(=O)/C=C/c2ccccc2Cl)C2CCS(=O)(=O)C2)cc1 (stereo not drawn)	-8.8	20.6µM*	36.0	?	3.2	0.2%
Cc1cc(C)n(-c2nnc3c4ccccc4n(C)c3n2)n1	-4.7	?	-13.2	-12.1%	1.1	nt
CCN(CC)c1nn2c(=O)c(C(=O)NCc3cccc(OC)c3OC)cnc2s1	nt	?	nt	?	0.1	?
CC(=O)Nc1ccc(-c2csc(NC(=O)c3ccc(C)o3)n2)cc1	?	9.2µM*	?	13µM*	6.5	-2.5%
Cc1ccc(CNC(=O)c2c(Nc3c(C)cccc3C)sc(C(=O)c3ccccc3)c2N)cc1	nt	14.6µM*	nt	8.2µM*	9.4	0.8%
COc1ccc(NC(C)=O)cc1NC(=O)C1CCN(C(=O)Nc2ccccc2)CC1	13.0	4.3%	16.2	10.2%	2.9	0.2%
N[C@@H](CO)c1cn([C@@H](Cc2cc3ccccc3[nH]2)C(=O)N2CCNCC2)nn1	34.7	-2.4%	-0.4	13.7%	-2.2	-5.4%
COC(=O)c1cc(OC)c(OC)cc1NC(=S)NC(=O)c1ccco1	4.5	10.3µM*	-29.5	20.6µM*	1.4	0.3%
Nc1ncnc2c1ncn2[C@@H]1O[C@H](CNCc2c(OCc3ccccc3F)ccc3ccccc23)[C@@H](O)[C@H]1O	-58.3*	?	20.3	?	8.8	-0.7%
CCCn1c(CN2CCN(C(=O)OCC)CC2)nc2c1c(=O)n(C)c(=O)n2C	39.6	5.17µM*	14.0	8.2µM*	126.8*	-1.3%

High-throughput results: PubChem BioAssay, National Center for Advancing Translational Sciences (NCATS)
